Laboratory results: the supplement of paper PMC6555819

Legend:
Assay in all cases: PBM binding z-score (relative to random genomic background probes); higher = stronger binding; sequences stand for … in GC…GCGATTGACAGCGTAGAATGAAGG
[1] = system: PPARg:RXRa DBDmut IVT, anti-RXR (DBD mutation: RXRa K156A/R161A, NR concentration 270 nM, RXRa partner concentration 90 nM)
In short: (§1)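 Custom Agilent 4×180K protein-binding microarrays carried double-stranded probes. Their 34-nt variable regions held direct-repeat seeds, single-nucleotide variants, half-site ablations and random human genomic background sequences. Arrays were incubated 1 h with ligand-free nuclear receptor dimers in PBS pH 7.4, 2% milk, 0.02% Triton X-100, 1 mM DTT, 0.2 mg/mL BSA and 0.4 mg/ml salmon testes DNA. Antibodies against each partner (one per run) detected binding, and scanned fluorescence was regression-normalized. Binding z-scores use random background probes as reference.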

[2] = system: PPARg:RXRa IVT, anti-PPARg (NR concentration 270 nM, RXRa partner concentration 90 nM)
In short: as §1

[3] = system: PPARg DBDmut:RXRa IVT, anti-PPARg (DBD mutation: PPARg1 K132A/R137A, NR concentration 270 nM, RXRa partner concentration 90 nM)
In short: as §1

[4] = system: PPARg DBDmut IVT, anti-PPARg (DBD mutation: PPARg1 K132A/R137A, NR concentration 270 nM)
In short: as §1

[5] = system: PPARg homodimer (NR concentration 180 nM)
In short: as §1

[6] = system: PXR:RXRa (NR concentration 270 nM, RXRa partner concentration 90 nM)
In short: as §1

[7] = system: PXR homodimer (NR concentration 270 nM)
In short: as §1

[8] = system: RARa:RXR (NR concentration 270 nM, RXRa partner concentration 90 nM)
In short: as §1

[9] = system: RARa homodimer (NR concentration 270 nM)
In short: as §1

[10] = system: RARb:RXRa (NR concentration 270 nM, RXRa partner concentration 90 nM)
In short: as §1

[11] = system: RARb homodimer (NR concentration 270 nM)
In short: as §1

[12] = system: RARg:RXRa (NR concentration 270 nM, RXRa partner concentration 90 nM)
In short: as §1

[13] = system: RARg homodimer (NR concentration 270 nM)
In short: as §1

[14] = system: RXRa DBDmut IVT, anti-RXR (DBD mutation: RXRa K156A/R161A, NR concentration 90 nM)
In short: as §1

[15] = system: RXRa homodimer (NR concentration 180 nM)
In short: as §1

[16] = system: THRa:RXRa (NR concentration 90 nM, RXRa partner concentration 90 nM)
In short: as §1

[17] = system: THRa homodimer (NR concentration 90 nM)
In short: as §1

[18] = system: VDR homodimer (NR concentration 270 nM)
In short: as §1

Sequence | PBM binding z-score [1] | PBM binding z-score [2] | PBM binding z-score [3] | PBM binding z-score [4] | PBM binding z-score [5] | PBM binding z-score [6] | PBM binding z-score [7] | PBM binding z-score [8] | PBM binding z-score [9] | PBM binding z-score [10] | PBM binding z-score [11] | PBM binding z-score [12] | PBM binding z-score [13] | PBM binding z-score [14] | PBM binding z-score [15] | PBM binding z-score [16] | PBM binding z-score [17] | PBM binding z-score [18]
TCATATAGGTACAGGTGAAAGTCGAACGATATGA | 2.01 | 1.83 | 1.45 | 1.06 | 0.632 | 0.509 | -0.0466 | 0.718 | 0.84 | 0.896 | 0.469 | 0.866 | 0.834 | 0.797 | 1.07 | 0.566 | -0.52 | 0.343
CCAGACAGGTGCGAAGGTAACTCAGCCTCGATTA | -0.128 | -0.749 | -1.66 | -1.77 | -0.207 | -0.494 | -0.385 | -0.323 | 0.0972 | -0.199 | -0.418 | -0.29 | -0.243 | 0.384 | -0.121 | -0.305 | -0.159 | -0.453
CCTGCTAGGTCAATGGTCAGATAAAGCAGCTCGC | 4.27 | 4 | -0.328 | -0.659 | 1.01 | 0.646 | -0.497 | 1.44 | 0.218 | 3.65 | 2.54 | 3.8 | 4.61 | 1.55 | 2.45 | 2.12 | 0.626 | 0.232
GCTGCTAGGTCAACTGATGGTCAGTTAAAGCTCG | 4.66 | 4.13 | -0.118 | -0.331 | 1.79 | 1.64 | -0.519 | 2.6 | -0.0466 | 4.15 | 3.55 | 5.17 | 5.45 | 1.51 | 2.85 | 3.15 | 1.05 | -0.147
CCTAGCAGGCCAATCTGGGTCGCTCAAGGCTTGA | 1.28 | 2.66 | -1.25 | -1.04 | -0.519 | 0.776 | -0.579 | 1.45 | -0.891 | 0.807 | 0.548 | 0.673 | -0.21 | -0.847 | 0.755 | 2.75 | -0.707 | -0.559
GCTTGTTGGTCAGTAAAAGGTCACACACCGGTCG | 1.37 | 3.04 | 0.573 | 0.581 | 3.31 | 4.71 | 1.12 | 5.45 | 1.86 | 4.32 | 5.37 | 5.53 | 4.67 | 0.545 | 5.16 | 3.5 | 2.15 | 1.68
CGAACTAGGTCAGAACAGAACAGTGAAGGATGAT | 7.54 | 7.16 | 1.34 | 0.4 | 0.811 | -0.0344 | 0.00344 | 0.194 | -0.0462 | 2.8 | 1.65 | 2.36 | 3.14 | 0.286 | 1.16 | 1.34 | -0.073 | -0.0834
ATTGAAAGGTCGTGAGGTGAGTATACAGAAAGGC | 0.728 | 3.15 | 1.53 | 1.68 | 2.07 | 3.07 | 0.914 | 4.27 | 1.15 | 4.3 | 3.49 | 4.76 | 4.06 | 1.2 | 5.39 | 3.77 | 1.94 | 1.4
CCTCACGGGTCAAGGTTATAGCACGGGTGGTACG | 0.0332 | 1.85 | 0.133 | 0.0961 | 2.07 | 3.03 | 0.458 | 3.73 | 0.228 | 4.17 | 3.31 | 4.6 | 4.55 | -0.168 | 4.92 | 2.82 | 0.624 | 1.18
AGAACGAGGGCACTCTGAGTTGATAGCAGAGTAG | 3.52 | 2.74 | 0.243 | -0.0516 | -0.209 | 1.14 | -0.0913 | 0.301 | -0.677 | 1.84 | 0.374 | 1.4 | 1.55 | 2.21 | 0.823 | 1.29 | -0.153 | 1.73
CCTGCTAGGTCAATGGTGAGCTAAAGCAGCTCGC | 4.2 | 3.22 | -0.736 | -0.744 | 0.822 | 0.37 | -0.961 | 1.09 | -0.333 | 3.51 | 1.97 | 3.3 | 4.12 | 1.62 | 1.56 | 1.77 | 0.113 | -0.465
ACAGACAGGTGATGAAGGTAACTGAGGCTATCAT | 0.31 | 0.434 | 0.949 | 0.0407 | 0.301 | -0.124 | 0.0874 | 0.438 | 0.583 | 0.369 | 0.244 | 0.321 | 0.603 | -0.383 | 0.305 | 1.33 | -0.0787 | -0.259
CCTAGCAGGCCAATCAGGGTCACTCAAGGCTTGA | 1.3 | 1.7 | -0.834 | -1.49 | 0.893 | 4.07 | -0.258 | 3.42 | -0.49 | 2.36 | 3.13 | 2.79 | 2.02 | 0.629 | 3.31 | 4.68 | 1.15 | 1.77
TAGCCTAGGTCAGTTCGGGCCAGTATACGCTATA | 0.449 | 1.21 | -0.878 | -1.14 | -0.282 | 1.53 | -0.352 | 0.927 | -0.951 | 2.92 | 2.51 | 2.29 | 3.3 | 0.0401 | 0.716 | 4.04 | 0.352 | 0.242
CCGACTGGGGCAGTAAGGTTACCATACCATCCGG | 2.7 | 2.69 | -1.07 | -1.44 | 0.0978 | 0.28 | -0.0319 | 0.762 | -0.538 | 1.34 | 1.56 | 0.667 | 0.917 | -1.01 | 0.78 | 1.87 | 1.08 | 0.0425
